According to PubChem BioAssay (NCI):
The panel holds about 83,000 compounds, 20% with a hit somewhere; the sample as a whole holds those more often.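 For each line, cells grew in 96-well plates with the test compound present at a single concentration for 48 hours.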 The source made the active and inactive calls. The calls were made as follows: active = growth percent below 10; inactive = the rest.

Columns and labels:
Test in all cases: NCI-60 one-dose screen, 48 h (100 = growth as untreated, 0 = no growth, -100 = all killed)
Settings in all cases: 10 µM unless noted
DU-145 prostate = system: DU-145 prostate
K-562 leukemia = system: K-562 leukemia
MALME-3M melanoma = system: MALME-3M melanoma
MDA-MB-231 breast = system: MDA-MB-231 breast
RXF 393 renal = system: RXF 393 renal
SF-268 CNS = system: SF-268 CNS
SF-295 CNS = system: SF-295 CNS
SF-539 CNS = system: SF-539 CNS
UACC-257 melanoma = system: UACC-257 melanoma
M14 melanoma = system: M14 melanoma
HCT-15 colon = system: HCT-15 colon
HT29 colon = system: HT29 colon
SNB-75 CNS = system: SNB-75 CNS
SNB-19 CNS = system: SNB-19 CNS
U251 CNS = system: U251 CNS
PC-3 prostate = system: PC-3 prostate
SK-MEL-5 melanoma = system: SK-MEL-5 melanoma
UACC-62 melanoma = system: UACC-62 melanoma
LOX IMVI melanoma = system: LOX IMVI melanoma
SK-MEL-28 melanoma = system: SK-MEL-28 melanoma

Measured: growth

Cc1ccc(NC(=O)c2nc(S(C)=O)oc2-c2ccc(F)cc2)cc1Nc1nccc(-c2cccnc2)n1 (configuration not stated)
active: K-562 leukemia -16.7% | RXF 393 renal 7.47% | HCT-15 colon 0.45% | HT29 colon 1.98% | LOX IMVI melanoma -72.1%
inactive: DU-145 prostate 79.4% | MALME-3M melanoma 34.7% | MDA-MB-231 breast 39% | SF-268 CNS 54.4% | SF-295 CNS 86.4% | SF-539 CNS 69.4% | UACC-257 melanoma 87.3% | M14 melanoma 55.2% | SNB-75 CNS 95.6% | SNB-19 CNS 74.2% | U251 CNS 39.2% | PC-3 prostate 72.9% | SK-MEL-5 melanoma 68.3% | UACC-62 melanoma 65% | SK-MEL-28 melanoma 76.5%

O=c1cc(-c2ccc3c(c2)OCCO3)oc2cc(Cl)ccc12
active: MALME-3M melanoma -16.3% | SF-539 CNS -32.7% | HT29 colon -16.8% | SNB-75 CNS -38.5% | U251 CNS 4.26%
inactive: DU-145 prostate 25.6% | K-562 leukemia 35.1% | MDA-MB-231 breast 27.3% | RXF 393 renal 55.6% | SF-268 CNS 21.1% | SF-295 CNS 19.6% | UACC-257 melanoma 52.8% | M14 melanoma 60.6% | HCT-15 colon 74.5% | SNB-19 CNS 30.3% | PC-3 prostate 43.3% | SK-MEL-5 melanoma 76.3% | UACC-62 melanoma 65.1% | LOX IMVI melanoma 32.1% | SK-MEL-28 melanoma 21.4%

CCCCn1c(C)nc2cc(Nc3nc(Cl)nc4nc[nH]c34)ccc21
inactive: DU-145 prostate 89.6% | K-562 leukemia 90.3% | MALME-3M melanoma 79.8% | MDA-MB-231 breast 75% | RXF 393 renal 81.9% | SF-268 CNS 92.4% | SF-295 CNS 74.5% | SF-539 CNS 76.3% | UACC-257 melanoma 100% | M14 melanoma 86.8% | HCT-15 colon 90.7% | HT29 colon 83.6% | SNB-75 CNS 78.4% | SNB-19 CNS 87.4% | U251 CNS 77.2% | PC-3 prostate 59.7% | SK-MEL-5 melanoma 73.6% | LOX IMVI melanoma 90.4% | SK-MEL-28 melanoma 99.4%

COc1ccc(C2=NN(C=O)C(c3ccc(OS(=O)(=O)c4ccc(C)cc4)c(OC)c3)C2)cc1 (configuration not stated)
inactive: DU-145 prostate 72.8% | K-562 leukemia 16% | MALME-3M melanoma 45.9% | MDA-MB-231 breast 56.4% | RXF 393 renal 82.7% | SF-268 CNS 68.7% | SF-295 CNS 41.6% | SF-539 CNS 66.9% | UACC-257 melanoma 42.9% | M14 melanoma 58.8% | HCT-15 colon 61.8% | HT29 colon 35% | SNB-75 CNS 68.9% | SNB-19 CNS 62.5% | U251 CNS 60.3% | PC-3 prostate 48.4% | LOX IMVI melanoma 57.3% | SK-MEL-28 melanoma 75.5%
active: SK-MEL-5 melanoma 6.93%

O=C(/C=C/c1cn(-c2ccccc2)nc1-c1cccc(Nc2ccnc3cc(Cl)ccc23)c1)c1ccc2c(c1)OCO2
inactive: DU-145 prostate 76.8% | K-562 leukemia 66.8% | MALME-3M melanoma 38% | MDA-MB-231 breast 72.7% | RXF 393 renal 95.2% | SF-268 CNS 89.7% | SF-295 CNS 115% | SF-539 CNS 95.7% | UACC-257 melanoma 95% | M14 melanoma 111% | HCT-15 colon 91.9% | HT29 colon 114% | SNB-75 CNS 101% | SNB-19 CNS 104% | U251 CNS 89.1% | PC-3 prostate 96.6% | SK-MEL-5 melanoma 85.3% | UACC-62 melanoma 104% | LOX IMVI melanoma 94.1% | SK-MEL-28 melanoma 82.7%

c1ccc(-c2[nH]c3ccccc3c2-c2ccccc2)cc1
inactive: DU-145 prostate 99.7% | K-562 leukemia 83.4% | MALME-3M melanoma 93.9% | MDA-MB-231 breast 84.7% | RXF 393 renal 149% | SF-268 CNS 106% | SF-295 CNS 87.9% | SF-539 CNS 84.6% | UACC-257 melanoma 101% | M14 melanoma 89.5% | HCT-15 colon 79.6% | HT29 colon 88.4% | SNB-75 CNS 84.7% | SNB-19 CNS 97.5% | U251 CNS 87.8% | PC-3 prostate 79.4% | SK-MEL-5 melanoma 104% | UACC-62 melanoma 75.8% | LOX IMVI melanoma 79.8% | SK-MEL-28 melanoma 119%

CCCCn1c(C)nc2ccc(Nc3nc(Cl)nc4nc[nH]c34)cc21
inactive: DU-145 prostate 80.3% | K-562 leukemia 69.8% | MALME-3M melanoma 78.1% | MDA-MB-231 breast 64.8% | RXF 393 renal 62.9% | SF-268 CNS 76% | SF-295 CNS 76.3% | SF-539 CNS 79.9% | UACC-257 melanoma 92.5% | M14 melanoma 68.3% | HCT-15 colon 82.6% | HT29 colon 79.9% | SNB-75 CNS 62.8% | SNB-19 CNS 90.5% | U251 CNS 74.5% | PC-3 prostate 36.3% | SK-MEL-5 melanoma 63.6% | LOX IMVI melanoma 90.2% | SK-MEL-28 melanoma 94.3%

COc1ccc(C2CC(c3cccc(Nc4ccnc5cc(Cl)ccc45)c3)=NN2c2ccccc2)cc1 (configuration not stated)
inactive: DU-145 prostate 82.8% | K-562 leukemia 20.7% | MALME-3M melanoma 58.7% | MDA-MB-231 breast 74.2% | RXF 393 renal 99% | SF-268 CNS 71.2% | SF-295 CNS 23% | SF-539 CNS 65.4% | UACC-257 melanoma 59.7% | M14 melanoma 27% | HCT-15 colon 46.6% | HT29 colon 60.8% | SNB-75 CNS 62.5% | SNB-19 CNS 78.3% | U251 CNS 65.4% | PC-3 prostate 67.5% | SK-MEL-5 melanoma 39.1% | UACC-62 melanoma 29.5% | LOX IMVI melanoma 49% | SK-MEL-28 melanoma 84.9%
